Test results as given in paper PMC7862700, “An all-to-all approach to the identification of sequence-specific readers for epigenetic DNA modifications on cytosine”.

Key:
Test in all cases: DAPPL (digital affinity profiling via proximity ligation, sequencing); 10 mM Tris-HCl pH 7.5, 50 mM NaCl, 1 mM DTT, 4% glycerol, room temperature, 30 min; GST-TFs on glutathione beads, 16-mer random dsDNA library, 0.1% formaldehyde crosslink after washing; high values mean tight binding
Settings in all cases: protein: recombinant; tags: N-terminal GST; dsDNA, one strand shown
[1] = target: T1, GABPA (Homo sapiens, UniProt Q06546 1-454)
T1 sequence: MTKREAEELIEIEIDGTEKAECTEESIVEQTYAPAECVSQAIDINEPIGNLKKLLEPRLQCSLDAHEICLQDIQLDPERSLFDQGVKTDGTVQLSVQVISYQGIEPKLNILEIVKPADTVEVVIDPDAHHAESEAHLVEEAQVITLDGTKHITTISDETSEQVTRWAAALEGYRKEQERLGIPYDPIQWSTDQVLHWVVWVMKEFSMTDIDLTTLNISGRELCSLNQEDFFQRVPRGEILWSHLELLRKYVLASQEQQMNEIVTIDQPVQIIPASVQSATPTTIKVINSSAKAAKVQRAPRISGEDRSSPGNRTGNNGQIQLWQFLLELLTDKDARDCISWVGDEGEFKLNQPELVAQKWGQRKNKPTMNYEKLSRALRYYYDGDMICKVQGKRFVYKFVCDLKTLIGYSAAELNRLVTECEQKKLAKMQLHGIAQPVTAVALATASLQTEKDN
Outline: (§1)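 Binding signal is each hexamer's read frequency for a factor divided by its frequency in the tag-only sample. The factors were GST-fused human transcription factors from yeast, captured on glutathione beads, DNA-barcoded and pooled with that sample. Pools were incubated with 200 nmole of a random double-stranded 16-mer DNA library in Tris/NaCl/DTT/glycerol buffer at room temperature for 30 min, then washed, crosslinked with 0.1% formaldehyde, proximity-ligated with BsaI/T4 ligase (1 h, 37 °C), PCR-amplified and sequenced on an Illumina NextSeq500.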

[2] = target: T2, EHF (Homo sapiens, UniProt Q9NZC4 1-300)
T2 sequence: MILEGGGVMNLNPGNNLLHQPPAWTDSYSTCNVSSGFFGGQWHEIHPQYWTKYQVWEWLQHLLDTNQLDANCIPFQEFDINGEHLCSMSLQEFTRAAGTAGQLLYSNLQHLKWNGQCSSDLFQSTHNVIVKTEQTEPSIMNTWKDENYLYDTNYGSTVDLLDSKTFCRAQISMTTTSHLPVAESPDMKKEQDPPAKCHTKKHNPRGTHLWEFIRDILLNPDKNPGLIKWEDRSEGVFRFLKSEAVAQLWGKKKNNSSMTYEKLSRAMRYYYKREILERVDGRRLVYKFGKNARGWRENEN
Outline: as §1

[3] = target: ETV5 (Homo sapiens, UniProt P41161 1-510)
Outline: as §1

[4] = target: T3, ELK4 (Homo sapiens, UniProt P28324-2 1-405)
T3 sequence: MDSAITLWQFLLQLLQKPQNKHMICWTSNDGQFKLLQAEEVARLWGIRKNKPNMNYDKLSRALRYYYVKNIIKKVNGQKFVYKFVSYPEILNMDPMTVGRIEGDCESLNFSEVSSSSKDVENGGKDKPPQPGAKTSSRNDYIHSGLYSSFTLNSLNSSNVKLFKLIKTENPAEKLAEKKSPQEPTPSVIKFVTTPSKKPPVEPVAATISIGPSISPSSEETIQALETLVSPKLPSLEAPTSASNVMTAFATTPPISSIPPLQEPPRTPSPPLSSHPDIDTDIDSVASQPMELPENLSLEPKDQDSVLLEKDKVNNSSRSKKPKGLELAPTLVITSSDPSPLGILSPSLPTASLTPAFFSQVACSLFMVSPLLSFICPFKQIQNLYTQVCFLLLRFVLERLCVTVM
Outline: as §1

[5] = target: T4, ETV3 (Homo sapiens, UniProt P41162-2 1-143)
T4 sequence: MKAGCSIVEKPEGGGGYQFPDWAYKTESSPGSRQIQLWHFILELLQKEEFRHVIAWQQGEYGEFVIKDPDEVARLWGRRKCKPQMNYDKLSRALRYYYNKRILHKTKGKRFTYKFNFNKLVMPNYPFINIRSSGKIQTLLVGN
Outline: as §1

[6] = target: T5, ERG (Homo sapiens, UniProt P11308 1-479)
T5 sequence: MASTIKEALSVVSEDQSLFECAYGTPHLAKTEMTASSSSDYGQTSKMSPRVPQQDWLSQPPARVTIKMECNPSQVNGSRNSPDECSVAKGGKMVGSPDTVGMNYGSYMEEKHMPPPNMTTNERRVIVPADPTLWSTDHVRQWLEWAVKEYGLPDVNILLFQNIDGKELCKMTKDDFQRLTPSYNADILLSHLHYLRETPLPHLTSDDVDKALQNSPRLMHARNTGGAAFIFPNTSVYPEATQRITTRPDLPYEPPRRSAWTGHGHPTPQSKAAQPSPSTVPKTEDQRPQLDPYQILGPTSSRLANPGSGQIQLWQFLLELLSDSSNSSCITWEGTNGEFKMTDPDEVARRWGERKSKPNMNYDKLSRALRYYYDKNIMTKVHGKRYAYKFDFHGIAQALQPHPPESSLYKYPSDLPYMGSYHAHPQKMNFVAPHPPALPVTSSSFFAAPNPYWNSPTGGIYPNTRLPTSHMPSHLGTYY
Outline: as §1

[7] = target: ELF1 (Homo sapiens, UniProt P32519 1-619)
Outline: as §1

[8] = target: ETV1 (Homo sapiens, UniProt P50549 1-477)
Outline: as §1

[9] = target: T6, ERF (Homo sapiens, UniProt P50548 1-548)
T6 sequence: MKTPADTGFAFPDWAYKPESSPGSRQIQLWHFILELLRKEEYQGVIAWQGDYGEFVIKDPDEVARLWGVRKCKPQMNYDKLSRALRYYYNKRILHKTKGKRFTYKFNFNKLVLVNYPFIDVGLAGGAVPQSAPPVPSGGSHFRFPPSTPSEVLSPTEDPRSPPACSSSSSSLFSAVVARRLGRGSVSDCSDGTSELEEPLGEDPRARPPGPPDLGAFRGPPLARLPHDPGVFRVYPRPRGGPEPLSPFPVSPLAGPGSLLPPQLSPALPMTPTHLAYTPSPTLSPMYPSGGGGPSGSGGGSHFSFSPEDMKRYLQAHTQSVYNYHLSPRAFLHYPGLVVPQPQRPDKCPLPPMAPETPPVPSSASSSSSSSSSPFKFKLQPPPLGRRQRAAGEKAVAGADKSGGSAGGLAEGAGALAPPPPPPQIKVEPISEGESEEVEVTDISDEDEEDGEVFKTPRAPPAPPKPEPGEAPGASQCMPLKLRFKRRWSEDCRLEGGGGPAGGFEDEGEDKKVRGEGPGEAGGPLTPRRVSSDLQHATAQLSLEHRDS
Outline: as §1

[10] = target: T7, ETV3L (Homo sapiens, UniProt Q6ZN32 1-361)
T7 sequence: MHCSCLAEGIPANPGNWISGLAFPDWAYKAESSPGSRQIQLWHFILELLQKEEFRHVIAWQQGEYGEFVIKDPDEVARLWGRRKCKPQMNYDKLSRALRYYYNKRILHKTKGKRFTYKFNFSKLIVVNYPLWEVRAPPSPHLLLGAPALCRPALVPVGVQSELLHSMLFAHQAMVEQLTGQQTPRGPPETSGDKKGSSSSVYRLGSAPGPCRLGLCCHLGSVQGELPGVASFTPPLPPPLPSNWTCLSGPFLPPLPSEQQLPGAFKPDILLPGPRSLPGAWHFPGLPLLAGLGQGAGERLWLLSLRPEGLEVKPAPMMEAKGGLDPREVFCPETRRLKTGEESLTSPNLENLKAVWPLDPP
Outline: as §1

[11] = target: T8, ETS2 (Homo sapiens, UniProt P15036 1-469)
T8 sequence: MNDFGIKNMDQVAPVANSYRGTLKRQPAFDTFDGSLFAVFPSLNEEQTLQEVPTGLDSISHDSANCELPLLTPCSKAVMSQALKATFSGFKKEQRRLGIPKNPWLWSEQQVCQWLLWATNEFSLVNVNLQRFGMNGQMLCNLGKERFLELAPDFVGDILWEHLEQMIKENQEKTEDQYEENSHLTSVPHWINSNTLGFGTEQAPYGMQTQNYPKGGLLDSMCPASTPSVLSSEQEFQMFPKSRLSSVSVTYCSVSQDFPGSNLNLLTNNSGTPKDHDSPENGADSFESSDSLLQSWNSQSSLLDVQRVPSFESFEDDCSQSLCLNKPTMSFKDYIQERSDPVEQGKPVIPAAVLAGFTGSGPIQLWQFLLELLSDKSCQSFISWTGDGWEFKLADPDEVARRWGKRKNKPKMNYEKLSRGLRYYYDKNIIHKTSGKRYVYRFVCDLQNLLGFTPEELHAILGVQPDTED
Outline: as §1

[12] = target: T9, SPDEF (Homo sapiens, UniProt O95238 1-335)
T9 sequence: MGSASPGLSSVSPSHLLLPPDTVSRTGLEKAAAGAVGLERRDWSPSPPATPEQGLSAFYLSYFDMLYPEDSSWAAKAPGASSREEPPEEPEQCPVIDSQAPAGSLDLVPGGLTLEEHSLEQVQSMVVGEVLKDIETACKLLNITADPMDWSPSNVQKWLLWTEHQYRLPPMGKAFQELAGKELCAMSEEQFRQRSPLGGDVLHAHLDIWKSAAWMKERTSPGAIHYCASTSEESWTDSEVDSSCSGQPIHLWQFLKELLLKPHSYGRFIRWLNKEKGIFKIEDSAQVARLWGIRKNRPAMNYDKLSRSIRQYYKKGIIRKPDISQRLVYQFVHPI
Outline: as §1

[13] = target: T10, ETV7 (Homo sapiens, UniProt Q9Y603 1-341)
T10 sequence: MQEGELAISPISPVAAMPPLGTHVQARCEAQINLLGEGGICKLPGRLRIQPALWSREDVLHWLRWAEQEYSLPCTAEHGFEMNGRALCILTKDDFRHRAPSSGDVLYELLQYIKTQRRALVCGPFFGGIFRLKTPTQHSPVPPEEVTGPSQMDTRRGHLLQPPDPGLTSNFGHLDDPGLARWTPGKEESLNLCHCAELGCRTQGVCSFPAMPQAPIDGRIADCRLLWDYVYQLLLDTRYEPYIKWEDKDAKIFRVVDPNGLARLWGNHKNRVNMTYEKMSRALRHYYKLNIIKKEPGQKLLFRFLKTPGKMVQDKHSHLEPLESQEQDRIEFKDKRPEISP
Outline: as §1

[14] = target: ETV6 (Homo sapiens, UniProt P41212 1-452)
Outline: as §1

Sequence of ETV5 (P41161 whole entry): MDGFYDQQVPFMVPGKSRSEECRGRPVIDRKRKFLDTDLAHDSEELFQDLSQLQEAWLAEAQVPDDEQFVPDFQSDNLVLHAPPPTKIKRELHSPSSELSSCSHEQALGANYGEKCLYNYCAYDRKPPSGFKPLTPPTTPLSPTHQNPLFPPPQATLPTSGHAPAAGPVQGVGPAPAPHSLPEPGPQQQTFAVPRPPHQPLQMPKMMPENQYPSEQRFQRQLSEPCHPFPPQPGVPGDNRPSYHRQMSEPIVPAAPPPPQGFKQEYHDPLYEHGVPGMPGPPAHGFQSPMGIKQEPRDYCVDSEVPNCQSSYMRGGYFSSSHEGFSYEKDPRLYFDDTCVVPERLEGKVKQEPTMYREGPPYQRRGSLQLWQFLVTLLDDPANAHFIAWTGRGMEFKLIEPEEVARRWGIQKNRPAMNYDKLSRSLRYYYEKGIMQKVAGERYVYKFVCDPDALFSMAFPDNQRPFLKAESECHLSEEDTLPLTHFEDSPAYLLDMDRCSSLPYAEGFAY
Sequence of ELF1 (P32519 whole entry): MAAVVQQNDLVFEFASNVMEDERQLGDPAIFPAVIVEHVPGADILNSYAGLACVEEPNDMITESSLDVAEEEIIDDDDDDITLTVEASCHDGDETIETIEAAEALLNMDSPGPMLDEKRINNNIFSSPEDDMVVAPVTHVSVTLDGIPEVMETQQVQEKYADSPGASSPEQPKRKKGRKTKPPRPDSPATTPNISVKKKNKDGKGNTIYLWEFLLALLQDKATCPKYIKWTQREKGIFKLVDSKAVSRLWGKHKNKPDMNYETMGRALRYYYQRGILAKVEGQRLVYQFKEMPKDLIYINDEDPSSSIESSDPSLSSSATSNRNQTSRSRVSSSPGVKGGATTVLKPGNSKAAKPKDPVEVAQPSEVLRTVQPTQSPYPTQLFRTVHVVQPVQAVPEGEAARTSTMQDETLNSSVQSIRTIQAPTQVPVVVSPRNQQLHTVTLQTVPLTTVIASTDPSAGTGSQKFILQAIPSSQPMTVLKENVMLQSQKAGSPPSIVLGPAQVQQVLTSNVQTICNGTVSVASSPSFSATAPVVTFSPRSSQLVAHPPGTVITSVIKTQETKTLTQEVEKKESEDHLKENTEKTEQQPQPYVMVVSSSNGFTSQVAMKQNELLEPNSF
Sequence of ETV1 (P50549 whole entry): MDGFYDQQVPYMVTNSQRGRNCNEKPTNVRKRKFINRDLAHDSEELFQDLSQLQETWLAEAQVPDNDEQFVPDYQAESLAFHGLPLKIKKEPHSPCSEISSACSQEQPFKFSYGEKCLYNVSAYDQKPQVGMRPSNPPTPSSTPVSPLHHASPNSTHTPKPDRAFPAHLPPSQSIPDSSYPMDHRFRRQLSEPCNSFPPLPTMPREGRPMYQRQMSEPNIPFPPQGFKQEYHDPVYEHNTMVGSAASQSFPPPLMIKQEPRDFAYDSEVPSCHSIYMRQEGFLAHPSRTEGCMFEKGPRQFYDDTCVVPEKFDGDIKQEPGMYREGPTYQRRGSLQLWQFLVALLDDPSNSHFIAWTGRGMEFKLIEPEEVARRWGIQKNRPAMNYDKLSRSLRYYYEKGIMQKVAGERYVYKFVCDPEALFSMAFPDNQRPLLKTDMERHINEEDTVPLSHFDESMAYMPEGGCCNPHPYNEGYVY
Sequence of ETV6 (P41212 whole entry): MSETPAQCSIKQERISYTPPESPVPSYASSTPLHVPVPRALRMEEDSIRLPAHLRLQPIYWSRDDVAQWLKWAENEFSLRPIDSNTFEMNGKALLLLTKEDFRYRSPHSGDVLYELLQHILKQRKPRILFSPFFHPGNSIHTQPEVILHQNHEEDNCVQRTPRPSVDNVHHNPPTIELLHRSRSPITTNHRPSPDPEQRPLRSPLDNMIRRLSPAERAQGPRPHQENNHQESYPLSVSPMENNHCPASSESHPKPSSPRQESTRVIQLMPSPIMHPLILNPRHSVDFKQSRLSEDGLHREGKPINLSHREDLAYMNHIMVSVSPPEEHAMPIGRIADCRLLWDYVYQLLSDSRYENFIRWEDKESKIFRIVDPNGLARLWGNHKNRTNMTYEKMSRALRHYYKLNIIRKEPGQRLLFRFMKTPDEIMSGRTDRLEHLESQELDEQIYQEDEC

Sequence: GACTTA
- binding signal [1]: 1.03 fold enrichment (6-mer frequency, TF over GST control)
- binding signal [2]: 1.04 fold enrichment (6-mer frequency, TF over GST control)
- binding signal [3]: 1.01 fold enrichment (6-mer frequency, TF over GST control)
- binding signal [4]: 1 fold enrichment (6-mer frequency, TF over GST control)
- binding signal [5]: 1.02 fold enrichment (6-mer frequency, TF over GST control)

Sequence: TCACGG
- binding signal [6]: 1.02 fold enrichment (6-mer frequency, TF over GST control)
- binding signal [7]: 1.06 fold enrichment (6-mer frequency, TF over GST control)
- binding signal [2]: 1.08 fold enrichment (6-mer frequency, TF over GST control)
- binding signal [3]: 1.04 fold enrichment (6-mer frequency, TF over GST control)
- binding signal [4]: 1.02 fold enrichment (6-mer frequency, TF over GST control)
- binding signal [8]: 1.09 fold enrichment (6-mer frequency, TF over GST control)
- binding signal [9]: 1.06 fold enrichment (6-mer frequency, TF over GST control)
- binding signal [10]: 1.02 fold enrichment (6-mer frequency, TF over GST control)
- binding signal [11]: 1.04 fold enrichment (6-mer frequency, TF over GST control)
- binding signal [12]: 1.1 fold enrichment (6-mer frequency, TF over GST control)
- binding signal [13]: 1.04 fold enrichment (6-mer frequency, TF over GST control)
- binding signal [14]: 1.05 fold enrichment (6-mer frequency, TF over GST control)
